Results on 31 molecules are retold here after article PMC9911399, “Two distinct binding modes provide the RNA-binding protein RbFox with extraordinary sequence specificity”.

T1: RBFOX1 RRM (Homo sapiens, UniProt Q9NWB1 109-208)
T1 sequence: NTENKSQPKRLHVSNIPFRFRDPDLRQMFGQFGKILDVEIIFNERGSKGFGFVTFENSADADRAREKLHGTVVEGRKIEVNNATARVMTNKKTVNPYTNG

B1: AACCAGU (DNA:RNA)
RNA: GGGAGACCGGAAUUCAGAUUGUCCAACCAGUUUAAAUCCCGUCGUAGCCACCA
DNA 1: CAATCTGAATTCCGGTCTCCC
DNA 2: TGGTGGCTACGACGGGATT
B2: AAUAAUU (DNA:RNA)
RNA: B1 RNA with C27U, C28A, G30U
DNA 1: CAATCTGAATTCCGGTCTCCC
DNA 2: TGGTGGCTACGACGGGATT
B3: UGUGACC (DNA:RNA)
RNA: B1 RNA with A25U, A26G, C27U, C28G, G30C, U31C
DNA 1: CAATCTGAATTCCGGTCTCCC
DNA 2: TGGTGGCTACGACGGGATT
B4: CAAGGCG (DNA:RNA)
RNA: B1 RNA with A25C, C27A, C28G, A29G, G30C, U31G
DNA 1: CAATCTGAATTCCGGTCTCCC
DNA 2: TGGTGGCTACGACGGGATT
B5: CUCGCUC (DNA:RNA)
RNA: B1 RNA with A25C, A26U, C28G, A29C, G30U, U31C
DNA 1: CAATCTGAATTCCGGTCTCCC
DNA 2: TGGTGGCTACGACGGGATT
B6: UUUUCCG (DNA:RNA)
RNA: GGGAGACCGGAAUUCAGAUUGUCCUUUUCCGUUAAAUCCCGUCGUAGCCACCA
DNA 1: CAATCTGAATTCCGGTCTCCC
DNA 2: TGGTGGCTACGACGGGATT
B7: CAUCAAA (DNA:RNA)
RNA: B1 RNA with A25C, C27U, G30A, U31A
DNA 1: CAATCTGAATTCCGGTCTCCC
DNA 2: TGGTGGCTACGACGGGATT
B8: GCCGGCC (DNA:RNA)
RNA: B1 RNA with A25G, A26C, C28G, A29G, G30C, U31C
DNA 1: CAATCTGAATTCCGGTCTCCC
DNA 2: TGGTGGCTACGACGGGATT
B9: UACAGCU (DNA:RNA)
RNA: B1 RNA with A25U, C28A, A29G, G30C
DNA 1: CAATCTGAATTCCGGTCTCCC
DNA 2: TGGTGGCTACGACGGGATT
B10: UGCAUGU (DNA:RNA)
RNA: B1 RNA with A25U, A26G, C28A, A29U
DNA 1: CAATCTGAATTCCGGTCTCCC
DNA 2: TGGTGGCTACGACGGGATT
B11: CUGCAUA (DNA:RNA)
RNA: B1 RNA with A25C, A26U, C27G, G30U, U31A
DNA 1: CAATCTGAATTCCGGTCTCCC
DNA 2: TGGTGGCTACGACGGGATT
B12: CUGCAUC (DNA:RNA)
RNA: B1 RNA with A25C, A26U, C27G, G30U, U31C
DNA 1: CAATCTGAATTCCGGTCTCCC
DNA 2: TGGTGGCTACGACGGGATT
B13: CUGCAUG (DNA:RNA)
RNA: B1 RNA with A25C, A26U, C27G, G30U, U31G
DNA 1: CAATCTGAATTCCGGTCTCCC
DNA 2: TGGTGGCTACGACGGGATT
B14: UGCAUAU (DNA:RNA)
RNA: B1 RNA with A25U, A26G, C28A, A29U, G30A
DNA 1: CAATCTGAATTCCGGTCTCCC
DNA 2: TGGTGGCTACGACGGGATT
B15: UGCAUUU (DNA:RNA)
RNA: B1 RNA with A25U, A26G, C28A, A29U, G30U
DNA 1: CAATCTGAATTCCGGTCTCCC
DNA 2: TGGTGGCTACGACGGGATT
B16: GCUGUAU (DNA:RNA)
RNA: B1 RNA with A25G, A26C, C27U, C28G, A29U, G30A
DNA 1: CAATCTGAATTCCGGTCTCCC
DNA 2: TGGTGGCTACGACGGGATT
B17: AUACGAU (DNA:RNA)
RNA: B1 RNA with A26U, C27A, A29G, G30A
DNA 1: CAATCTGAATTCCGGTCTCCC
DNA 2: TGGTGGCTACGACGGGATT
B18: AUUCUCC (DNA:RNA)
RNA: B6 RNA with U25A, U28C, C29U, G31C
DNA 1: CAATCTGAATTCCGGTCTCCC
DNA 2: TGGTGGCTACGACGGGATT
B19: CACCUGC (DNA:RNA)
RNA: B1 RNA with A25C, A29U, U31C
DNA 1: CAATCTGAATTCCGGTCTCCC
DNA 2: TGGTGGCTACGACGGGATT
B20: CGGGUCG (DNA:RNA)
RNA: B6 RNA with U25C, U26G, U27G, U28G, C29U
DNA 1: CAATCTGAATTCCGGTCTCCC
DNA 2: TGGTGGCTACGACGGGATT
B21: GGGUCGU (DNA:RNA)
RNA: B1 RNA with A25G, A26G, C27G, C28U, A29C
DNA 1: CAATCTGAATTCCGGTCTCCC
DNA 2: TGGTGGCTACGACGGGATT
B22: GGGGUAC (DNA:RNA)
RNA: GGGAGACCGGAAUUCAGAUUGUCCGGGGUACUUAAAUCCCGUCGUAGCCACCA
DNA 1: CAATCTGAATTCCGGTCTCCC
DNA 2: TGGTGGCTACGACGGGATT
B23: GGGGUCC (DNA:RNA)
RNA: B22 RNA with A30C
DNA 1: CAATCTGAATTCCGGTCTCCC
DNA 2: TGGTGGCTACGACGGGATT
B24: CGGGUAC (DNA:RNA)
RNA: B22 RNA with G25C
DNA 1: CAATCTGAATTCCGGTCTCCC
DNA 2: TGGTGGCTACGACGGGATT
B25: GGGUCCG (DNA:RNA)
RNA: B6 RNA with U25G, U26G, U27G
DNA 1: CAATCTGAATTCCGGTCTCCC
DNA 2: TGGTGGCTACGACGGGATT
B26: GUACUCU (DNA:RNA)
RNA: B1 RNA with A25G, A26U, C27A, A29U, G30C
DNA 1: CAATCTGAATTCCGGTCTCCC
DNA 2: TGGTGGCTACGACGGGATT
B27: GGGUACU (DNA:RNA)
RNA: B22 RNA with G28U, U29A, A30C, C31U
DNA 1: CAATCTGAATTCCGGTCTCCC
DNA 2: TGGTGGCTACGACGGGATT
B28: GGGGAGA (DNA:RNA)
RNA: B22 RNA with U29A, A30G, C31A
DNA 1: CAATCTGAATTCCGGTCTCCC
DNA 2: TGGTGGCTACGACGGGATT
B29: GGGGUCG (DNA:RNA)
RNA: B22 RNA with A30C, C31G
DNA 1: CAATCTGAATTCCGGTCTCCC
DNA 2: TGGTGGCTACGACGGGATT
B30: GGUACUC (DNA:RNA)
RNA: B22 RNA with G27U, G28A, U29C, A30U
DNA 1: CAATCTGAATTCCGGTCTCCC
DNA 2: TGGTGGCTACGACGGGATT
B31: CGUACUC (DNA:RNA)
RNA: B22 RNA with G25C, G27U, G28A, U29C, A30U
DNA 1: CAATCTGAATTCCGGTCTCCC
DNA 2: TGGTGGCTACGACGGGATT

Positions count from the first letter of the chain named. The full ranking holds about 16,000 sequences; the median of “ka relative to ugcaugu” is about 0.0091, and the highest 2% start at about 0.032. Only a selection was taken, and the highest values are over-represented in it overall.

This assay addresses T1, RBFOX1 RRM. In words: EMSA; HiTS-Eq, 1 nM pool, 10 min; buffer printed only for the single-RNA assays: 10 mM Tris pH 7.5, 150 mM NaCl, 3.4 mM EDTA, 0.001% NP-40, 30 C. To be noted: tags: His6 N-terminal (pET28a); label: 5' 32P. The essentials:
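These values rest on relative association constants, computed from read-count changes of each RNA species versus the control reaction and normalised to the cognate motif. Reads came from free RNA recovered by 8% native PAGE after purified RbFox RRM (wild type or mutant) at increasing concentrations was equilibrated for 10 min in 50 µL with 1 nM of a 5′-radiolabelled pool with 7 randomized nucleotides and DNA-annealed flanks.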
(In EMSA bound probe runs differently from free probe, usually more slowly.)
Take B1: the binding signal is 0.000945 KA relative to UGCAUGU.
In the case of B2 it was 0.00136 KA relative to UGCAUGU; in that of B3, 0.0155 KA relative to UGCAUGU; in that of B4, 0.00837 KA relative to UGCAUGU.
In the case of B5, the binding signal is 0.00968 KA relative to UGCAUGU.
Consider B6, for which the binding signal was 0.0112 KA relative to UGCAUGU.
As to B7, the binding signal is 0.00054 KA relative to UGCAUGU.
Under B8 stands 0.0116 KA relative to UGCAUGU.
For B9, the binding signal was 0.00395 KA relative to UGCAUGU.
In the case of B10, the binding signal was 1 KA relative to UGCAUGU.
Consider B11, for which the binding signal is 0.017 KA relative to UGCAUGU.
With B12, the binding signal was 0.0212 KA relative to UGCAUGU.
B13: the binding signal was 1.04 KA relative to UGCAUGU.
Regarding B14, the binding signal was 0.0115 KA relative to UGCAUGU.
Under B15 stands 0.0179 KA relative to UGCAUGU.
Regarding B16, the binding signal was 0.013 KA relative to UGCAUGU.
Consider B17, for which the binding signal is 0.00313 KA relative to UGCAUGU.
Regarding B18, the binding signal is 0.00179 KA relative to UGCAUGU.
In the case of B19 it was 0.00791 KA relative to UGCAUGU.
As to B20, the binding signal was 0.0322 KA relative to UGCAUGU.
Regarding B21, the binding signal is 0.0214 KA relative to UGCAUGU.
As to B22, the binding signal is 0.0356 KA relative to UGCAUGU.
B23: the binding signal is 0.0259 KA relative to UGCAUGU.
Take B24: the binding signal was 0.0309 KA relative to UGCAUGU.
As for B25, the binding signal was 0.0257 KA relative to UGCAUGU.
For B26, the binding signal was 0.0101 KA relative to UGCAUGU.
As for B27, the binding signal was 0.0165 KA relative to UGCAUGU.
As for B28, the binding signal is 0.0242 KA relative to UGCAUGU.
B29: the binding signal is 0.0492 KA relative to UGCAUGU.
Turning to B30, the binding signal is 0.032 KA relative to UGCAUGU.
B31: the binding signal was 0.00584 KA relative to UGCAUGU.
